Tgondii IFNg – inhibitors of Toxoplasma gondii growth with IFN-gamma | hit rate 3.8% among 69,000 | activity change, negative = inhibition, % (test concentration not listed) | Toxoplasma gondii growth in IFN-gamma-treated host cells; hits give low values | AID 1259416; in the data active = activity change below about -70%, passing the limit was not always enough;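 also: host cells are HeLa cells infected with Toxoplasma gondii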
The depositor's hits bear a star. This excerpt belongs to a sample that is enriched for hits.

Cc1noc(C)c1CN(C)Cc1ccccc1C(=O)O was read as Tgondii IFNg -44.6.
`O=C(COc1ccccc1)N1CCc2c([nH]c3ccccc23)C1c1ccc(F)cc1` (stereo not given) gave Tgondii IFNg -64.4.
Screening COc1cccc(OC)c1C(=O)NCCc1csc(-c2ccc(Cl)cc2)n1 returned Tgondii IFNg 35.3.
For COc1cc2c(cc1OC)C1c3ccccc3N(Cc3ccccc3)C(=O)N1CC2 (stereo not given) the results were Tgondii IFNg -2.7.
`Cc1ccc(-c2nc(C)c(CCNC(=O)C(=O)Nc3ccc(F)c(Cl)c3)s2)cc1` gave Tgondii IFNg 17.8.
Screening O=C(Nc1ccc2c(c1)CS(=O)(=O)C2)c1cccs1 returned Tgondii IFNg 47.6.
Screening COc1ccc(NC(=O)Nc2ccc(-c3nc(-c4ccccc4)co3)cc2)cc1Cl returned Tgondii IFNg 34.1.
For Cc1ccc(F)cc1-n1c(C2CC2)n[nH]c1=O the results were Tgondii IFNg 3.7.
For CCN(CC)c1ccc(C2=NNC(=O)CC2C)cc1[N+](=O)[O-] (stereo not given) the results were Tgondii IFNg -98.3*.
`Cc1ccc(S(=O)(=O)Nc2ccc(S(=O)(=O)Nc3nc(C)cc(C)n3)cc2)cc1` gave Tgondii IFNg 48.1.
`COc1ccc(-c2nn(-c3ccccc3F)cc2CNCCc2nc3ccccc3[nH]2)cc1` gave Tgondii IFNg -45.6.
`COc1ccc(Cl)cc1NC(=O)Cn1ncc2c(N3CCN(c4ccccc4)CC3)ncnc21` gave Tgondii IFNg -82.0*.
For Cn1cnc2c1C(C(=O)O)CN(Cc1nccs1)C2 (stereo not given) the results were Tgondii IFNg 2.0.
O=S(=O)(NCc1csc2ccc(Cl)cc12)c1ccccc1 was read as Tgondii IFNg -14.3.
Screening Cn1cc(-c2ccncc2)c(-c2ccc(CNC(=O)COCC3CCCCO3)cc2)n1 (stereo not given) returned Tgondii IFNg -92.0*.
COc1cc(Cl)cc(C(=O)N2CCCC(N(C)C)CC2)c1 (stereo not given) was read as Tgondii IFNg 3.8.
For COc1ccccc1-c1cccc(CC2(C(=O)NCCC3=CCCCC3)CCOCC2)c1 the results were Tgondii IFNg 7.6.
Screening Cc1nc(C)n(C(C)CNC(=O)Cn2ccc3ccc(F)cc32)n1 (stereo not given) returned Tgondii IFNg 14.3.
`Cc1nc(-c2ccc(F)cc2)sc1CCNC(=O)Cc1ccc(F)cc1` gave Tgondii IFNg -10.9.
`COc1ccc2c(c1)NC1(CCN(C(=O)NCc3ccccc3)CC1)c1cccn1-2` gave Tgondii IFNg 272.5.
For CCOC(=O)c1nc(Nc2ccc(CC)cc2)c2ccccc2n1 the results were Tgondii IFNg -38.1.
`O=C(NCc1ccc2c(c1)OCO2)c1c(O)c2cccnc2n(-c2ccccc2)c1=O` gave Tgondii IFNg 182.0.
Screening O=C(CCc1ccc(-c2ccc(Cl)cc2)[nH]1)N1CCCC(O)(CO)CC1 (stereo not given) returned Tgondii IFNg -15.1.
For COc1ccc(NC(=O)Cn2ncc3c(N4CCC(C)CC4)ncnc32)cc1OC the results were Tgondii IFNg 51.7.
For COc1ccc(CNC(=O)c2ccc(-c3nc(CN4CCc5ccccc54)c(C)o3)cc2)cc1OC the results were Tgondii IFNg 142.2.
`O=c1[nH]c(CN2CCCC3(CCCCC3)C2)nc2c1C1(CCCCC1)Cc1ccccc1-2` gave Tgondii IFNg -80.7*.
Screening COc1ccc(S(=O)(=O)NCCc2csc(-c3cccc(F)c3)n2)cc1 returned Tgondii IFNg 4.7.
Screening COc1ccc(CN2CCC3(CC(Nc4cnccn4)CO3)C2)cc1 (stereo not given) returned Tgondii IFNg 0.8.
`O=C(C1CCC1)N1CC[C@H]2CN(Cc3ccccc3)S(=O)(=O)[C@@H]2CC1` gave Tgondii IFNg -18.2.
For COCc1nc(N[C@@H]2CCN(C)C[C@@H]2Cc2ccccc2)c2cnn(C)c2n1 the results were Tgondii IFNg -2.7.
Screening Cc1cccc(Nc2nc(C(=O)Nc3cccc(Cl)c3)nc3ccccc23)c1 returned Tgondii IFNg 30.5.
For Cc1ccccc1NC(=O)CN1CCCCC1 the results were Tgondii IFNg 1.7.
`COc1cccc(OC(C)C(=O)NCc2cccc(-c3nn(C)cc3-c3ccncc3)c2)c1` (stereo not given) gave Tgondii IFNg -114.2*.
For C[C@@H]1CN([C@@H](C)CO)S(=O)(=O)c2ccc(-c3ccc(F)cc3)cc2O[C@H]1CN(C)Cc1ccccc1C(=O)O the results were Tgondii IFNg -15.1.
`c1ccc(CNc2nc(NCc3ccccc3)c3ccccc3n2)cc1` gave Tgondii IFNg -107.9*.
CCOc1ccc(CC(=O)N2CCC3(CC2)Nc2cc(OC)ccc2-n2cccc23)cc1OCC was read as Tgondii IFNg -2.6.
For Cc1cc(C)cc(C(=O)NCCc2sc(-c3ccc(F)cc3)nc2C)c1 the results were Tgondii IFNg -77.2*.
`Cc1cnc(N2CCC3(CCCN(C(=O)c4cccs4)C3)C2)nc1` (stereo not given) gave Tgondii IFNg 6.7.
For COc1ccc(C)cc1NC(=O)Nc1ccc(-c2nc(-c3cc(C)ccc3C)co2)cc1 the results were Tgondii IFNg -72.0*.
Screening O=C(Nc1ncc(SCCN2CCCC2)s1)[C@]1(c2ccc(S(=O)(=O)C3CC3)cc2)C[C@H]1C1CCCCC1 returned Tgondii IFNg -73.1*.
`COc1cc(N2CCC3(CC2)CNC(=O)C3)ncn1` gave Tgondii IFNg 6.2.
COc1ccc(OC)c(NC(=O)N2CCc3nc(-c4ccccc4)sc3C2)c1 was read as Tgondii IFNg 12.7.
`CCCS(=O)(=O)N1CCc2c(CNc3ncccn3)cncc2C1` gave Tgondii IFNg -60.8.
For COc1ccc(CCN2C[C@@H]3CCN(C(=O)c4cnc(C)cn4)CC[C@H]3S2(=O)=O)cc1 the results were Tgondii IFNg 7.8.
For COc1ccc(-c2csc(C(N)=O)c2)cn1 the results were Tgondii IFNg -19.7.
`CCCC(=O)N1C[C@H]2CCc3nnc(-c4ccncc4)n3[C@H]2C1` gave Tgondii IFNg 8.5.
For COc1cccc(C(=O)N2CCc3c([nH]c4ccccc34)C2c2cccnc2)c1 (stereo not given) the results were Tgondii IFNg -106.9*.
Screening Cc1oc(-c2ccccc2)nc1Cn1ccn2nc(-c3ccc4c(c3)OCO4)cc2c1=O returned Tgondii IFNg -15.2.
COc1ccc2c3c(n(C)c2c1)[C@@H](CO)N(C(=O)Nc1ccc(F)cc1)CC31CCN(Cc2ccccn2)CC1 was read as Tgondii IFNg -37.3.
For C/C=C/c1ccc(C2[C@@H]3CN(C(=O)NC4CCCCC4)C[C@H]2N3)cc1 (stereo not given in full) the results were Tgondii IFNg -22.1.
Screening Cc1nc(CN2CCOCC3(CN(CCO)CCO3)C2)cs1 (stereo not given) returned Tgondii IFNg 0.7.
`COC(=O)c1ccccc1NS(=O)(=O)c1cc2c3c(c1)CCN3C(=O)CC2` gave Tgondii IFNg 116.8.
`CCN1CCCC1CNC(=O)C1CCN(Cc2cc3ccccc3n2Cc2cccc(C)c2)CC1` (stereo not given) gave Tgondii IFNg -24.8.

Screens as filed in PubChem.
